Here are results for 37 compounds from PubChem BioAssay (NCI).

“And” between values parts separate entries of the source, which are not always exact repeats. Equal values may be shown once. This is part of a sample that, as a whole, favours compounds with a hit. Of some 79,000 tested, about 15% had one in any assay. The source holds several records for some structures; these can differ, active in one and inactive in another. The source made the active and inactive calls. Rule as the data show it: active = growth inhibition above about 70%; inactive = the rest.

The first test can be described thus: NCI Yeast Anticancer Drug Screen. Data for the mec2-1 strain (AID 157). The following applies: S. cerevisiae mec2-1 strain, at 50.0 µM (retest, dose inferred, filed as 5.0), stronger effect = higher value. The procedure, abridged: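 Test agents were screened against the mec2-1 yeast strain, with defined DNA repair or cell cycle alteration. Growth was scored as inhibition against vehicle-only controls.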
As for `OCC1OC(n2cnc3c(=S)nc[nH]c32)C(O)C1O` (centres undefined), the growth inhibition was -14% (inactive).

On to `CCOC(=O)C(C(=O)c1ccccc1)C(=O)c1ccccc1`, for which the growth inhibition was 93% (active).

Take `COC1/C=C\C=C(/C)C(=O)Nc2cc3nc4ccc(Br)cc4oc-3c(c2=O)CC(C)CC(OC)C(O)C(C)/C=C(\C)C1OC(N)=O` (centres undefined): the growth inhibition was 98% (active).

`Nc1ccc([N+](=O)[O-])c(S(=O)(=O)O)c1`: the growth inhibition was -47% (inactive).

`CCOc1ccc2ccccc2c1C(Cc1ccc(Cl)cc1)NCCO` (centres undefined): the growth inhibition was 6% (inactive).

Take `O=C1C(=Cc2ccc(O)cc2)N=C(c2ccccc2)N1n1c(-c2ccccc2)nc2ccccc2c1=O`: the growth inhibition was 23% (inactive).

As for `Cc1nc2ccccc2cc1CCl`, the growth inhibition is 46% (inactive).

Take `Cc1cc(NS(=O)(=O)c2ccc(N=Nc3cc(N=Nc4ccc(S(=O)(=O)Nc5cc(C)nc(C)n5)cc4)c4c(NC(=O)C(Cl)Cl)cccc4c3OC(=O)C(Cl)Cl)cc2)nc(C)n1` (tested in a mixture with another compound): the growth inhibition was 92% (active).

For `CCCCCCN(CCCCCC)C(=O)C1=C(C)NC(C)=C(C(=O)N(CCCCCC)CCCCCC)C1`, the growth inhibition was -3% (inactive).

Turning to `O=[N+]([O-])Cc1cnc2nncn2n1`, the growth inhibition is 97% (active).

Regarding `COc1ccc(N/N=C(\CCN(C)C)c2ccccc2)cc1`, the growth inhibition is 40% (inactive).

Regarding `O=C(O)/C(=C(/c1ccccc1)c1ccc(Cl)cc1)c1ccccc1`, the growth inhibition was 100% (active).

For `c1ccc([P+](CCCCCCCC[P+](c2ccccc2)(c2ccccc2)c2ccccc2)(c2ccccc2)c2ccccc2)cc1`, the growth inhibition was 99% (active).

Turning to `OCCNc1nc(NCCO)c2nc(-c3ccccc3)c(-c3ccccc3)nc2n1`, the growth inhibition is 45% (inactive).

On to `OC(c1ccccc1)(c1ccccc1)c1ccccc1` (tested in a mixture with another compound), for which the growth inhibition is 91% (active).

Regarding `CC(=O)Nc1c(Cl)c(Cl)c2c(c1Cl)Cc1cc(Cl)ccc1-2`, the growth inhibition was 99% (active).

Consider `Cc1cc(C)nc(NS(=O)(=O)c2ccc(Nc3c4ccccc4nc4c(C(=O)NCCCN(CCO)CCO)cccc34)cc2)n1`, for which the growth inhibition is -14% (inactive).

As to `CCn1c2ccccc2c2ccc(N=Cc3ccc(N(C)C)cc3)cc21`, the growth inhibition is 17% (inactive).

Consider `O=C(C(=Cc1ccccc1)C(=O)c1ccccc1)c1ccccc1`, for which the growth inhibition is 95% (active).

Take `c1ccc(C2=NC(c3ccccc3)=NS(S3=NC(c4ccccc4)=NC(c4ccccc4)=N3)=N2)cc1` (centres undefined): the growth inhibition was 98% (active).

On to `Nc1nc(-c2ccccn2)cc2ccccc12`, for which the growth inhibition was 76% (active).

Turning to `CCN(CC)CCCn1c2cc(=O)c(=O)cc-2[nH]c2cc(C)ccc21`, the growth inhibition was 27% (inactive).

With `COc1cc(O)ccc1C(=S)SC`, the growth inhibition is 18% (inactive).

In the case of `O=[N+]([O-])C1=C(c2ccccc2)SC=C(c2ccccc2)S1`, the growth inhibition is -3% (inactive) and 1% (inactive).

Regarding `N#CC1(C2SCCS2=O)C2=C(C(=O)c3ccccc3C2=O)N2CCCC21` (centres undefined), the growth inhibition was 49% (inactive).

For the compound `O=C1C=CC(=O)C(C2OC(=O)C(Br)=C2Br)=C1` (centres undefined), the growth inhibition is -17% (inactive).

For the compound `CN1CCN(CCCN2c3ccccc3Sc3ccc(C(F)(F)F)cc32)CC1`, the growth inhibition is 98% (active) and 70% (active).

With `Cc1ccc(S(=O)(=O)C23C(N=NC2(C)C)C3(C)C)cc1` (centres undefined), the growth inhibition is -3% (inactive).

For `COC(=O)C(=O)C(C(=O)C(c1ccccc1)c1ccccc1)c1nc2n(c1O)/C(=N/C(=O)Nc1ccc(Cl)cc1)N=N2` (centres undefined), the growth inhibition was 58% (inactive).

For `O=C(O)c1ccc2c(c1)Cc1cc([N+](=O)[O-])ccc1-2`, the growth inhibition was 72% (active).

For `O=c1[nH]c2cc([N+](=O)[O-])ccc2nc1/C=C(\O)c1ccc([N+](=O)[O-])cc1`, the growth inhibition was 59% (inactive).

Regarding `c1ccc(C(c2ccccc2)n2ccnc2)cc1`, the growth inhibition was 18% (inactive).

On to `c1ccc2c(c1)CNc1ccccc1-2`, for which the growth inhibition was 21% (inactive).

Regarding `COC(=O)c1nnn(-c2ccc(S(N)(=O)=O)cc2)c1N`, the growth inhibition is -10% (inactive).

Regarding `COC(=O)c1ccc(O)c(OC)c1`, the growth inhibition was -3% (inactive).

Take `O=c1[nH]c(SCc2c(Cl)c(Cl)c(Cl)c(Cl)c2Cl)nc(=S)[nH]1`: the growth inhibition is 44% (inactive).

Consider `Cc1nc2c(ccc3[nH]c4ccccc4c32)s1`, for which the growth inhibition was 99% (active).

Still in this test, the particulars now being: S. cerevisiae mec2-1 strain, at 50.0 µM, stronger effect = higher value.
As to `OCC1OC(n2cnc3c(=S)nc[nH]c32)C(O)C1O` (centres undefined), the growth inhibition was 8.35% (inactive) and -13.8% (inactive).

In the case of `CCOC(=O)C(C(=O)c1ccccc1)C(=O)c1ccccc1`, the growth inhibition is -14.4% (inactive) and 91.2% (active).

For `COC1/C=C\C=C(/C)C(=O)Nc2cc3nc4ccc(Br)cc4oc-3c(c2=O)CC(C)CC(OC)C(O)C(C)/C=C(\C)C1OC(N)=O` (centres undefined), the growth inhibition is 90.9% (active).

Take `Nc1ccc([N+](=O)[O-])c(S(=O)(=O)O)c1`: the growth inhibition is 28.6% (inactive) and -3.55% (inactive).

Take `CCOc1ccc2ccccc2c1C(Cc1ccc(Cl)cc1)NCCO` (centres undefined): the growth inhibition is 93.5% (active).

As for `O=C1C(=Cc2ccc(O)cc2)N=C(c2ccccc2)N1n1c(-c2ccccc2)nc2ccccc2c1=O`, the growth inhibition is 38.9% (inactive).

Take `Cc1nc2ccccc2cc1CCl`: the growth inhibition was 59.5% (inactive).

For `Cc1cc(NS(=O)(=O)c2ccc(N=Nc3cc(N=Nc4ccc(S(=O)(=O)Nc5cc(C)nc(C)n5)cc4)c4c(NC(=O)C(Cl)Cl)cccc4c3OC(=O)C(Cl)Cl)cc2)nc(C)n1` (tested in a mixture with another compound), the growth inhibition was -17.1% (inactive) and 81.5% (active).

`CCCCCCN(CCCCCC)C(=O)C1=C(C)NC(C)=C(C(=O)N(CCCCCC)CCCCCC)C1`: the growth inhibition was 4.4% (inactive).

Turning to `O=[N+]([O-])Cc1cnc2nncn2n1`, the growth inhibition is 98.4% (active).

On to `COc1ccc(N/N=C(\CCN(C)C)c2ccccc2)cc1`, for which the growth inhibition was 3.7% (inactive).

`O=C(O)/C(=C(/c1ccccc1)c1ccc(Cl)cc1)c1ccccc1`: the growth inhibition was 32.6% (inactive) and -26.5% (inactive).

In the case of `c1ccc([P+](CCCCCCCC[P+](c2ccccc2)(c2ccccc2)c2ccccc2)(c2ccccc2)c2ccccc2)cc1`, the growth inhibition was 92% (active).

Consider `OCCNc1nc(NCCO)c2nc(-c3ccccc3)c(-c3ccccc3)nc2n1`, for which the growth inhibition was -0.45% (inactive) and 43.8% (inactive).

In the case of `OC(c1ccccc1)(c1ccccc1)c1ccccc1` (tested in a mixture with another compound), the growth inhibition was 2.55% (inactive) and 96.5% (active).

`CC(=O)Nc1c(Cl)c(Cl)c2c(c1Cl)Cc1cc(Cl)ccc1-2`: the growth inhibition was 98% (active).

For the compound `Cc1cc(C)nc(NS(=O)(=O)c2ccc(Nc3c4ccccc4nc4c(C(=O)NCCCN(CCO)CCO)cccc34)cc2)n1`, the growth inhibition is 25.8% (inactive).

As for `CCn1c2ccccc2c2ccc(N=Cc3ccc(N(C)C)cc3)cc21`, the growth inhibition is 41.5% (inactive).

Consider `O=C(C(=Cc1ccccc1)C(=O)c1ccccc1)c1ccccc1`, for which the growth inhibition is 90.5% (active) and 7.7% (inactive).

With `c1ccc(C2=NC(c3ccccc3)=NS(S3=NC(c4ccccc4)=NC(c4ccccc4)=N3)=N2)cc1` (centres undefined), the growth inhibition was 75.2% (active).

For `Nc1nc(-c2ccccn2)cc2ccccc12`, the growth inhibition was -11.2% (inactive).

As for `CCN(CC)CCCn1c2cc(=O)c(=O)cc-2[nH]c2cc(C)ccc21`, the growth inhibition was -4.3% (inactive).

As to `COc1cc(O)ccc1C(=S)SC`, the growth inhibition was 29.6% (inactive).

For `O=[N+]([O-])C1=C(c2ccccc2)SC=C(c2ccccc2)S1`, the growth inhibition is 13.4% (inactive) and 82.9% (active).

As to `N#CC1(C2SCCS2=O)C2=C(C(=O)c3ccccc3C2=O)N2CCCC21` (centres undefined), the growth inhibition is 77.2% (active).

On to `O=C1C=CC(=O)C(C2OC(=O)C(Br)=C2Br)=C1` (centres undefined), for which the growth inhibition was 5.5% (inactive).

Consider `CN1CCN(CCCN2c3ccccc3Sc3ccc(C(F)(F)F)cc32)CC1`, for which the growth inhibition was 99.2% (active) and 83.9% (active).

For the compound `Cc1ccc(S(=O)(=O)C23C(N=NC2(C)C)C3(C)C)cc1` (centres undefined), the growth inhibition was -10.6% (inactive).

For `COC(=O)C(=O)C(C(=O)C(c1ccccc1)c1ccccc1)c1nc2n(c1O)/C(=N/C(=O)Nc1ccc(Cl)cc1)N=N2` (centres undefined), the growth inhibition was 87.2% (active).

For `O=C(O)c1ccc2c(c1)Cc1cc([N+](=O)[O-])ccc1-2`, the growth inhibition was 13.4% (inactive).

On to `O=c1[nH]c2cc([N+](=O)[O-])ccc2nc1/C=C(\O)c1ccc([N+](=O)[O-])cc1`, for which the growth inhibition is 16.1% (inactive) and -6.35% (inactive).

With `c1ccc(C(c2ccccc2)n2ccnc2)cc1`, the growth inhibition is 60% (inactive).

Regarding `c1ccc2c(c1)CNc1ccccc1-2`, the growth inhibition is 42.7% (inactive).

Turning to `COC(=O)c1nnn(-c2ccc(S(N)(=O)=O)cc2)c1N`, the growth inhibition is 19.6% (inactive).

Take `COC(=O)c1ccc(O)c(OC)c1`: the growth inhibition was -2.35% (inactive).

On to `O=c1[nH]c(SCc2c(Cl)c(Cl)c(Cl)c(Cl)c2Cl)nc(=S)[nH]1`, for which the growth inhibition is 38.8% (inactive).

Consider `Cc1nc2c(ccc3[nH]c4ccccc4c32)s1`, for which the growth inhibition is 92.5% (active).
